Our source for the log2 fold change values is the supplement of paper PMC10849652.

The full data set covers some 7,900 targets. This sample favours those with a hit. About 0.6% of all pairs of compound and target were hits. A number with no mark means an inactive call.

Chain of UniProt Q9Y2L5 (Q9Y2L5 whole entry, looked up): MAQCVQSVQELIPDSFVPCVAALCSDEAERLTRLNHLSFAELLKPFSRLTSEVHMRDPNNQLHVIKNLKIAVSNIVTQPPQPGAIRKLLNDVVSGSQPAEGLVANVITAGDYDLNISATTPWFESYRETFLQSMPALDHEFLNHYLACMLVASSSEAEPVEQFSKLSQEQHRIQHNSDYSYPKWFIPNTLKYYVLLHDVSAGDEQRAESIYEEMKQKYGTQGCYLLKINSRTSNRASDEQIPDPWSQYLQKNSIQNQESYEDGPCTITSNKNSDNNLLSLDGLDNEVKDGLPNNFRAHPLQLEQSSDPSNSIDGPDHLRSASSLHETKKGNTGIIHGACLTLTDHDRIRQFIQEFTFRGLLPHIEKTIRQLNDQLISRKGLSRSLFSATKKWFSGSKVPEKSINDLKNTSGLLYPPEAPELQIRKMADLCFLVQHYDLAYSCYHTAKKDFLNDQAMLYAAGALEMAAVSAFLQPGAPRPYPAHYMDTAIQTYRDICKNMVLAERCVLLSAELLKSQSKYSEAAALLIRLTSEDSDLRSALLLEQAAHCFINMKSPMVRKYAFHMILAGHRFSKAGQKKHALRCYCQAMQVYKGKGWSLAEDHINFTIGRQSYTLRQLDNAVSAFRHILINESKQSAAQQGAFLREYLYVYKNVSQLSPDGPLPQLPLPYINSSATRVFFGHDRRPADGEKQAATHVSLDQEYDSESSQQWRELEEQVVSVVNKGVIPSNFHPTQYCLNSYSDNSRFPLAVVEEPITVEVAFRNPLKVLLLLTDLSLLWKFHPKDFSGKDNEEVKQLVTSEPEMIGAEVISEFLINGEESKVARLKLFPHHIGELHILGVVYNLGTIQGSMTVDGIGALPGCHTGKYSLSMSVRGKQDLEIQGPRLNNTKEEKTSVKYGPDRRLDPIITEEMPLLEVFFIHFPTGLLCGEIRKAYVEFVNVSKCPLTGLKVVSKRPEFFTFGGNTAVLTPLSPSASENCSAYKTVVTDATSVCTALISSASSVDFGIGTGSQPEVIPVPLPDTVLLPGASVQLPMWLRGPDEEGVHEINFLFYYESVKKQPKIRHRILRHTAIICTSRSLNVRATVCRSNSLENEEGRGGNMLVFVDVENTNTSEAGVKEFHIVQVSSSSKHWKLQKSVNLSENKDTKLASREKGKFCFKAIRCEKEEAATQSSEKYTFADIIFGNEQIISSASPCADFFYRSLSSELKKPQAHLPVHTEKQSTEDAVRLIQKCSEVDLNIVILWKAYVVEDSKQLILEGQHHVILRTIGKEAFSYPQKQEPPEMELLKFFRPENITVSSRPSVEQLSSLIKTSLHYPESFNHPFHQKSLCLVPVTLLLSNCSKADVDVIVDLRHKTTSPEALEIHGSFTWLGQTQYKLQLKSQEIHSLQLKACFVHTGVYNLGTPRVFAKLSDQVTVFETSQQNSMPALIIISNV
Chain of UniProt O75674 (O75674 whole entry, looked up): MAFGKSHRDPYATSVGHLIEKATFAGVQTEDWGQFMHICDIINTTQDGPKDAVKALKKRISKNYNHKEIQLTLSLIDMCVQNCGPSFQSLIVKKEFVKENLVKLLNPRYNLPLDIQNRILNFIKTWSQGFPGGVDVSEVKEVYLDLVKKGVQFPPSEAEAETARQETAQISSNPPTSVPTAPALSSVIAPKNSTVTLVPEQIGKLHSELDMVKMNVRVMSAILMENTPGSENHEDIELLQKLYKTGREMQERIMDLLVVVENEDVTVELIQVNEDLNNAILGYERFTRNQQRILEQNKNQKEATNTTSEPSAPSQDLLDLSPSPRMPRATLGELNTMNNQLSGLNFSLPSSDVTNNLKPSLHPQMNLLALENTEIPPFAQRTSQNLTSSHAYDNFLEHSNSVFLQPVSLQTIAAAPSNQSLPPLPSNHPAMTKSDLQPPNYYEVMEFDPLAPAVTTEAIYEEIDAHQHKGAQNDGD
Chain of UniProt P49815 (P49815 whole entry, looked up): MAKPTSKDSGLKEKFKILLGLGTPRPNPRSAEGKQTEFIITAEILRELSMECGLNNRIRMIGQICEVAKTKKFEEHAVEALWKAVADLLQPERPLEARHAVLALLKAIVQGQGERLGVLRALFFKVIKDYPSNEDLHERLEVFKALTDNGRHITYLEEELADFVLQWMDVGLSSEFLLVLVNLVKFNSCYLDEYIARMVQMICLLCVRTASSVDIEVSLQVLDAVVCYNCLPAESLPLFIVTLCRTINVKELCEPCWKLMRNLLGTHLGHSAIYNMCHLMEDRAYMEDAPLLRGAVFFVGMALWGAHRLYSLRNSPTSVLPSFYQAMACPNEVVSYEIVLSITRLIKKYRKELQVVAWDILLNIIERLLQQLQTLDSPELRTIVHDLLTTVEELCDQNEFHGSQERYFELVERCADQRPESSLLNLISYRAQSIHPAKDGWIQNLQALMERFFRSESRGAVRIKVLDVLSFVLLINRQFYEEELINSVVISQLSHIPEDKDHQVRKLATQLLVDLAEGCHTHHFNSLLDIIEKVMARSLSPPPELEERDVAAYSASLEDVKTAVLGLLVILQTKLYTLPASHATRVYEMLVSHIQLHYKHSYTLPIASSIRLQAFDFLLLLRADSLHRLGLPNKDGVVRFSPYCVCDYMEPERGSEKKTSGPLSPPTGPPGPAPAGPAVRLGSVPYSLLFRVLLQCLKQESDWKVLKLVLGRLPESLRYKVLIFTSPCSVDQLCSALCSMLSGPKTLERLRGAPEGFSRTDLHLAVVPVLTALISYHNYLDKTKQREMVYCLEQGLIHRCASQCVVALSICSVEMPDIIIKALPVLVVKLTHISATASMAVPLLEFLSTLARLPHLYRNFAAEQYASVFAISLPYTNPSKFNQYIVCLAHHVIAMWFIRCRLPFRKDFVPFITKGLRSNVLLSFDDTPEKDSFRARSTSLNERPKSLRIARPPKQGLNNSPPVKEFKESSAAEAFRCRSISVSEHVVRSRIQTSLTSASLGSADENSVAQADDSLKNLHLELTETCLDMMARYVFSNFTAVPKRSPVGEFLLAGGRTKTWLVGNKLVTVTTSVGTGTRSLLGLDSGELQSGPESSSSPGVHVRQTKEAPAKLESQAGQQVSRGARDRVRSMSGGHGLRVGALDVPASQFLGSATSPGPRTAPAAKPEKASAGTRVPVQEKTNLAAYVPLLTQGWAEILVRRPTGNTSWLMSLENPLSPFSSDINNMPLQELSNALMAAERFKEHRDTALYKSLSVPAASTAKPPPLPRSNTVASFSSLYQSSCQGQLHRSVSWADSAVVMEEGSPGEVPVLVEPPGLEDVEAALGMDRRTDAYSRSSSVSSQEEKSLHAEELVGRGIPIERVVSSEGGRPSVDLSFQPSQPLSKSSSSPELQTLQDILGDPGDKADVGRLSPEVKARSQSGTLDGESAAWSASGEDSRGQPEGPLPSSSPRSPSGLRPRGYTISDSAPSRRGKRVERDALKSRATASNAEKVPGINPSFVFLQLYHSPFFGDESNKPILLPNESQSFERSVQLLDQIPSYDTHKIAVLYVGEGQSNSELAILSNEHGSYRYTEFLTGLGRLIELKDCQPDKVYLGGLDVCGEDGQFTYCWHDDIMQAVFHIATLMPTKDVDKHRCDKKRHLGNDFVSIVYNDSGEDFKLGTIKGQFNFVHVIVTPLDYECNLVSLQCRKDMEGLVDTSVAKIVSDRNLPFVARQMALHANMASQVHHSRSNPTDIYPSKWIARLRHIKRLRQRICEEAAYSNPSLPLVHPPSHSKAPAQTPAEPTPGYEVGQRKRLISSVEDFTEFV
Chain of UniProt Q9BV38 (Q9BV38 whole entry, looked up): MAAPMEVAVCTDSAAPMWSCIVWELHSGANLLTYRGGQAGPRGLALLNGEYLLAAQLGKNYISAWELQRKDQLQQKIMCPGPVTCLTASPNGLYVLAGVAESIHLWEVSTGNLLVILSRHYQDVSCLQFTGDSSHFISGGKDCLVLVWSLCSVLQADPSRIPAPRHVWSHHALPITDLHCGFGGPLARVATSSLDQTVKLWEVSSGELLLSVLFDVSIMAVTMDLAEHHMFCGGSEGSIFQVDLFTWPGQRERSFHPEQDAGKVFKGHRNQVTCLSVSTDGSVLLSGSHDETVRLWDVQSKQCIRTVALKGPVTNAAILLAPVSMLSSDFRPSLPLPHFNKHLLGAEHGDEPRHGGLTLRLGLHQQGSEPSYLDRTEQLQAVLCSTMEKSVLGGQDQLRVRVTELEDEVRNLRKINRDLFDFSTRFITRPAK
Chain of UniProt Q9Y5K5 (Q9Y5K5 whole entry, looked up): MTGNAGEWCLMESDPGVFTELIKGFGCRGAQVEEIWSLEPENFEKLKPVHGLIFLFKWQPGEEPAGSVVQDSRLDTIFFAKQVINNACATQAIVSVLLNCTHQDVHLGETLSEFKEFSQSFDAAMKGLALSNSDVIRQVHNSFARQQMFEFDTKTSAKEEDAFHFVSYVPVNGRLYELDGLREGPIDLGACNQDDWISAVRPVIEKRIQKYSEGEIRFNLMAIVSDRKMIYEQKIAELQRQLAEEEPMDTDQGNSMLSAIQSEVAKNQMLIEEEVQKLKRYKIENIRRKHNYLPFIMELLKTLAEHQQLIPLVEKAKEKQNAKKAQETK
Chain of UniProt Q9NQW7 (Q9NQW7 whole entry, looked up): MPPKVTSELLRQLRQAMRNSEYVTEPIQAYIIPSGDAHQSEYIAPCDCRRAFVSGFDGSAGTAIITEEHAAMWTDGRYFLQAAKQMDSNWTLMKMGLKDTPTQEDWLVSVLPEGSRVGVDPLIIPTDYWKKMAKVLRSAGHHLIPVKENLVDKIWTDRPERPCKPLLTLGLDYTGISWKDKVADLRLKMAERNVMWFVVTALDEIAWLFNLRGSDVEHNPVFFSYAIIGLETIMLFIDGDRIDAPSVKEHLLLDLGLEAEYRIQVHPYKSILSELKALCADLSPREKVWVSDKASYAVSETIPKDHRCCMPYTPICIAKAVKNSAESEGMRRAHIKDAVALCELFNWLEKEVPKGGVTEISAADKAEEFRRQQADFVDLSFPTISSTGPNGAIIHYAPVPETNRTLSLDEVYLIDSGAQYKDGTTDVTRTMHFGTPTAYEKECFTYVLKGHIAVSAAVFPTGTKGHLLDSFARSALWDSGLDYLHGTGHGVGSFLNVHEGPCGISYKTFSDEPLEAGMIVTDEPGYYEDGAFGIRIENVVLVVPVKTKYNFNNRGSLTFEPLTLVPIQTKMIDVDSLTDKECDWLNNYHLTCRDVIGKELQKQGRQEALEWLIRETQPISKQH

Compound in this assay: c1cn2cc(-c3ccc4cn[nH]c4c3)nc(Nc3ccc(N4CCOCC4)cc3)c2n1 [entospletinib]
The assay can be described thus: log2 fold change, soluble protein after heating vs DMSO (PISA); higher = thermal stabilisation; K562 cells, 10 uM, 30 min; active = over 0.2 and 3.5 SD of the protein, either way, in both replicates (recomputed). An outline of the steps:
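K562 cells at 2×10^6 cells/mL were exposed to 10 μM compound for 30 min, then aliquots were heated for 3 min across 48°C-58°C, pooled, and extracted in PBS containing 0.5% NP-40 at 4°C. The supernatant after 21,000xg for 90 min was taken as soluble protein and measured by TMTpro 16plex LC-MS/MS with channel sums equalised. Thermal stability is reported relative to control samples, with values from duplicates. Fold changes are given on a log2 scale.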
As for UTP14A (UniProt Q9BVJ6), the log2 fold change was 0.042.
Consider TOP2A isoform 4 (UniProt P11388), for which the log2 fold change was 0.119.
As to WDR18 (UniProt Q9BV38), the log2 fold change is -0.061.
With USP24 (UniProt Q9UPU5), the log2 fold change was 0.016.
Turning to TSC2 (UniProt P49815), the log2 fold change is -0.17.
As to WDR4 (UniProt P57081), the log2 fold change was -0.027.
As to TRAPPC8 (UniProt Q9Y2L5), the log2 fold change is 0.004.
The value for TMEM128 (UniProt Q5BJH2) was 0.018; that for XPNPEP1 isoform 3 (UniProt Q9NQW7) was -0.027.
The value for UBA52 (UniProt P62987) was 0.159; that for WASH2P (UniProt Q6VEQ5) was 0.015; that for TMEM189-UBE2V1 (UniProt I3L0A0) was -0.017.
For the target TMEM173 (UniProt Q86WV6), the log2 fold change is -0.022.
The value for UCHL5 (UniProt Q9Y5K5) was -0.023; that for TMEM9B (UniProt Q9NQ34) was -0.049; that for TOM1L1 (UniProt O75674) was 0.038.
